The source of these data is PubChem BioAssay (NCATS).

Assay [1] has as its target Lysosomal acid glucosylceramidase (Homo sapiens) (UniProt P04062). Kind of assay: Glucocerebrosidase-p2 (AID 348; in the data active = potency below about 10 µM; also: potency is read from the fitted curve at half-maximal effect). The settings on record: purified GBA, blue fluorogenic substrate, 40 min. The method in brief: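 Normal human glucocerebrosidase (0.2 nM) with blue fluorogenic substrate (80 uM final) in citrate/phosphate pH 5.9 with 10mM sodium taurocholate, 0.01% tween-20; 40 min RT, NaOH/glycine stop; fluorescence Ex 365/Em 440; AC50 from a titration from 0.6 nM upwards.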

A short description of assay [2]: AP1 Signaling Pathway (AID 357; active = well fitted curve in either direction with a large enough effect, not every such curve was filed as active;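 also: ME-180 reporter cells stimulated with EGF at its EC50 level; % is scaled to controls: 0 for no effect and ±100 for the full control effect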). The settings on record: ME-180 AP-1-bla reporter, EGF-induced, beta-lactamase ratio, 5 h; at 7.69 µM (top of the series) unless noted. The essentials: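 AP-1-bla ME-180 cells, Opti-MEM + 0.5% dialyzed FBS, plated overnight 37 °C. Cpd titration + EC50 EGF, 5 h 37 °C. CCF4 2.5 h RT; ex 405, em 460/530 ratio → %activity, AC50.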
Assay [3] has as its target Cytochrome P450 1A2 (Homo sapiens) (UniProt P05177). Kind of assay: p450-cyp1a2 (AID 410; calls by dose curve; also: potency is read from the fitted curve at half-maximal effect). Particulars: recombinant CYP1A2, luciferin-ME demethylation, luminescence; series mostly up to 57 µM. The essentials: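 Read-out is luminescence from luciferin produced by CYP1A2 demethylation of Luciferin-ME (100uM, at Km). Detection reagent stopped the 60 min NADPH-dependent reaction; signals were normalized to 57 uM furafylline.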

The nature of assay [4]: NFAT Signaling Pathway (AID 444; active = well fitted curve in either direction with a large enough effect, not every such curve was filed as active;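 also: carbachol stimulus at about its EC50 of 1 µM final; % is scaled to controls: 0 for no effect and ±100 for the full control effect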). The settings on record: Jurkat NFAT-bla M1, carbachol, beta-lactamase ratio, 5 h; at 7.69 µM (top of the series) unless noted. The method in brief: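 Read-out: CCF4 FRET ratio (460 nm/530 nm) after 1 h RT dye loading, used for %activity and AC50 from titration series. Cells: Jurkat NFAT-β-lactamase/M1 line, treated with compound plus 1 uM carbachol for 5 h, 37 °C.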

Assay [5] is described as follows: Stat Signaling Pathway (AID 446; active = well fitted curve in either direction with a large enough effect, not every such curve was filed as active;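 also: ME-180 cervical cancer cells given 40 pM IL-6 alongside compound; SIE-controlled beta-lactamase reporter measured as 460/530 nm FRET emission ratio; % is scaled to controls: 0 for no effect and ±100 for the full control effect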). Particulars: ME-180 (cervical carcinoma) SIE beta-lactamase reporter, IL-6 stimulated, 5 h; at 7.69 µM (top of the series) unless noted. The essentials:
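Normalization used AC90 stimulation (300 pM IL-6) and AC90 inhibition (125 nM pan-JAK inhibitor at 40 pM IL-6). The underlying signal is SIE-driven beta-lactamase in ME-180 cells after 5 h IL-6 exposure with compound.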

The target of assay [6] is Glucocorticoid receptor (Homo sapiens) (UniProt P04150). Put plainly: GR-GFP Redistribution (AID 450;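 active = compounds whose dose series gives a full or clear partial fitted curve of increased nuclear translocation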; also: potency is read from the fitted curve at half-maximal effect). Particulars: U2OS GR-GFP nuclear translocation, laser cytometry, 2 h.
Glucocorticoid receptor (Homo sapiens), sequence (P04150 whole entry, looked up, the tested form may be a part): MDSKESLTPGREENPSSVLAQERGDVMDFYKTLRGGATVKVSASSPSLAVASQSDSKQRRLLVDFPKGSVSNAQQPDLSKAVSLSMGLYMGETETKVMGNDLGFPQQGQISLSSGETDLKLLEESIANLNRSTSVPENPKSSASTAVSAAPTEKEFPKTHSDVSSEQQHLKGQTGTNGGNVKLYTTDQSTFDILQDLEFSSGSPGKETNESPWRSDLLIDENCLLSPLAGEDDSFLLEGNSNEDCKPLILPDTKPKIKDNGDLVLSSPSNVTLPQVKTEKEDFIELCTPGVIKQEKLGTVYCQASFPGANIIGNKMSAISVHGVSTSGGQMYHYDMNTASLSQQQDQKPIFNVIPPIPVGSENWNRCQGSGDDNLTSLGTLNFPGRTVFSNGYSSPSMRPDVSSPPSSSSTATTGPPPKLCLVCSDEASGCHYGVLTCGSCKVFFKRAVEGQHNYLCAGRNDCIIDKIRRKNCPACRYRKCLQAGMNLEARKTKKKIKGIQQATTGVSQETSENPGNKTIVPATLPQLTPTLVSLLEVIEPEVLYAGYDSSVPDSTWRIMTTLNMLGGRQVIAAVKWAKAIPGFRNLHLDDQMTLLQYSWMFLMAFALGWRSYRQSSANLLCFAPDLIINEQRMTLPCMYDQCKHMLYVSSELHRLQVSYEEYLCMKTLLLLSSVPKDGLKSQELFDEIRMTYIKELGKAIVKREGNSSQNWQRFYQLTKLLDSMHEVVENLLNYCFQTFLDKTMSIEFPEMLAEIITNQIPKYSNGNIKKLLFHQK
The target is the same in assay [7]. Kind of assay: GR-EFC Redistribution (AID 451; calls by dose curve; also: potency is read from the fitted curve at half-maximal effect). The settings on record: CHO-K1 GR-EFC translocation, beta-gal luminescence, 2 h. The essentials: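 Translocation of GR-ED fusion to nuclear EA restores b-gal, read by luminescence after 1 h room-temperature detection. Engineered CHO-K1 biosensor cells, 1,000/well, exposed 2 h at 37 C to titrations up to 46 uM final.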

The target in assay [8] is Mitogen-activated protein kinase 10 (Mus musculus) (UniProt Q61831). Put plainly: JNK3 AlphaScreen Assay (AID 530; active = well fitted curve in either direction with a large enough effect, not every such curve was filed as active;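 also: kinase came from lysate of stimulated human HepG2 cells; signal reports phosphorylation of biotinylated GST-cJun 1-79 at Ser73 with 10 µM ATP; % is scaled to controls: 0 for no effect and ±100 for the full control effect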). Particulars: JNK3 lysate, c-Jun phosphorylation; series mostly up to 57.1 µM. The method in brief:
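Kinase buffer: 20 mM Tris-HCl pH 7.6, 10 mM MgCl2, 1 mM DTT, 0.1 mM Na3VO4, 0.01% Tween-20; ATP 10 uM. Substrate biotin-GST-cJun(1-79), enzyme from activated HepG2 lysates. Detection by Ser73 phospho-antibody AlphaScreen.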
On the technique in general: In Alpha technology, singlet oxygen from a donor bead excites a nearby acceptor bead.

The target of assay [9] is Cytochrome P450 3A4 (Homo sapiens) (UniProt P08684). Put plainly: qHTS Assay for Activators of Cytochrome P450 3A4 (AID 885). Also: nearly all actives have a fitted effect of over 65% in size. Particulars: recombinant CYP3A4, Luciferin-PPXE luminescence, 60 min; series mostly up to 57.1 µM. The essentials: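 Human CYP3A4 dealkylates Luciferin-PPXE to luciferin, which luciferase detection converts to light. Substrate was at its KM (25uM), buffer 200mM KPO4, reaction 60 min at RT.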
Cytochrome P450 3A4 (Homo sapiens), sequence (P08684 whole entry, looked up): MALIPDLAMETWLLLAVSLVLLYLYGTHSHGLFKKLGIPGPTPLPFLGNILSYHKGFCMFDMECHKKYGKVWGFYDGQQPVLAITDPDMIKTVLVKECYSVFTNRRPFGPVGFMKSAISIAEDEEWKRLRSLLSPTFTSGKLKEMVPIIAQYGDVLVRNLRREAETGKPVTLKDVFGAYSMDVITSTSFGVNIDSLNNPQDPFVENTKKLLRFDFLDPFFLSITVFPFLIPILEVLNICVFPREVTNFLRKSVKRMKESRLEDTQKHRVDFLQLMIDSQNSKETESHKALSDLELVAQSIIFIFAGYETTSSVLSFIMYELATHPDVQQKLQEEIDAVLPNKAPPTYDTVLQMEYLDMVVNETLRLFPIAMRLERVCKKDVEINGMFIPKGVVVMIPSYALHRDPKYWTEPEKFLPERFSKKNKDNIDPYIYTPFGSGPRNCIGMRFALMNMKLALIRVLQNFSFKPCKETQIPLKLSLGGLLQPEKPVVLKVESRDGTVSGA

Assay [10] can be described thus: qHTS Assay for Lipid Storage Modulators (AID 1519; calls by dose curve). The settings on record: Drosophila S3 cells, BODIPY lipid droplet/cell ratio, laser cytometry, cells loaded with oleic acid; for activity change, negative = inhibition: at 57.5 µM (top of the series). The essentials:
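Cells seeded at 5,000 per well were treated with compounds over a concentration series and loaded with oleic acid (400 uM, as added). Lipid droplet fluorescence (488 nm excitation, 500-530 nm channel) was read by laser-scanning cytometry and normalized to 20 uM Triacsin C.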
On the technique in general: Quantitative high-throughput screening tests each substance at several concentrations.

Assay [11] deals with Dual specificity protein kinase CLK4 (Homo sapiens) (UniProt Q9HAZ1). Put plainly: qHTS Assay for Inhibitors of CDC-like Kinase 4 (Kinase-Glo Assay) (AID 1770). Also: nearly all actives have a fitted effect of over 65% in size. Also: potency is read from the fitted curve at half-maximal effect. Particulars: recombinant Clk4, Kinase-Glo ATP depletion luminescence; series mostly up to 66.7 µM. The essentials: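 Readout: Kinase-Glo luminescence from ATP left after a 4.5 h room-temperature reaction of 25 nM Clk4 with 100 uM RS peptide and 1 uM ATP (final). Buffer: 25 mM Tris pH 7.5, 10 mM MgCl2.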
Dual specificity protein kinase CLK4 (Homo sapiens), sequence (Q9HAZ1 whole entry, looked up): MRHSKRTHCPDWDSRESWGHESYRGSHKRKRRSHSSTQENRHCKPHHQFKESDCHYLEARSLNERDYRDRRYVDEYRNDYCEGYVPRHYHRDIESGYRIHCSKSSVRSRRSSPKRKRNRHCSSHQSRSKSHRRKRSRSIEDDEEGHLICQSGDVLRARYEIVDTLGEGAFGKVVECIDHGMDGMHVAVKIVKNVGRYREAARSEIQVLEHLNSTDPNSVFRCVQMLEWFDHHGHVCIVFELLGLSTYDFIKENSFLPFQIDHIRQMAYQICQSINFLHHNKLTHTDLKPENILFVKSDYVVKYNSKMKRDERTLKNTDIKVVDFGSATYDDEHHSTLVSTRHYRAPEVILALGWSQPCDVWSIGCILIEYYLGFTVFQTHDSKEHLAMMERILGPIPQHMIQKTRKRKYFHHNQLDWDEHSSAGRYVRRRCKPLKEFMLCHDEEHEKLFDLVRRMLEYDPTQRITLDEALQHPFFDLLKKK

For assay [12] the target is unchanged. Put plainly: qHTS Assay for Inhibitors of CDC-like Kinase 4 (ADP-Glo Assay) (AID 1771). Also: nearly all actives have a fitted effect of over 70% in size. Also: potency is read from the fitted curve at half-maximal effect. The settings on record: recombinant CLK4, ADP-Glo luminescence; series mostly up to 80 µM. The method in brief: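 In this ADP-Glo format, 1 uM ATP and 100 uM RS peptide served as substrates for 25 nM Clk4 in Mg2+/EGTA/DTT/Triton buffer; reactions ran 1 hr at room temperature before luminescent ADP quantification.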

Assay [13] has the same target. Put plainly: qHTS Assay for Inhibitors of CDC-like Kinase 4 (ADP-FP Assay) (AID 1795). Also: nearly all actives have a fitted effect of over 60% in size. Also: potency is read from the fitted curve at half-maximal effect. Particulars: Transcreener ADP fluorescence polarization; series mostly up to 50 µM. The method in brief: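 FP readout: Orange Transcreener ADP2 tracer (4 nM) plus ADP antibody, read after 30 min at room temperature. Kinase step: 6.25 nM Clk4, 100 uM RS peptide, 1 uM ATP, pH 7.5, 1 h.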

Assay [14] addresses Ubiquitin carboxyl-terminal hydrolase 1 (Homo sapiens) (UniProt O94782). Put plainly: Inhibitors of USP1/UAF1: Pilot qHTS (AID 504865). Also: nearly all actives have a fitted effect of over 35% in size. Also: potency is read from the fitted curve at half-maximal effect. The settings on record: purified USP1/UAF1, Ub-rhodamine cleavage fluorescence; series mostly up to 54.9 µM. The method in brief:
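1nM USP1/UAF1 + cpd, 15 min RT; start w/ Ub-Rho 150nM final; kinetic FL 480/540 nm, 6 reads q60 s. Buffer 50mM HEPES pH 7.8, 0.5mM EDTA, 1mM TCEP, 0.01% Tween-20, 0.1 mg/ml BSA.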

Assay [15] is described as follows: Primary qHTS for small molecule stabilizers of the endoplasmic reticulum resident proteome: Secreted ER Calcium Modulated Protein (SERCaMP) assay (AID 1508630). Also: % is scaled to controls: 0 for no effect and ±100 for the full control effect. Particulars: SH-SY5Y GLuc-SERCaMP (Gaussia luciferase released on ER calcium loss) secretion, thapsigargin, luminescence; series mostly up to 38.4 µM. The essentials:
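The SH-SY5Y reporter protocol was run at 3 concentrations up to 38.3 uM (primary) or 11 concentrations (follow-up): 16 h compound, 100 nM thapsigargin for 4 h, then extracellular luciferase luminescence.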

The target in assay [16] is 3',5'-cyclic-AMP phosphodiesterase 4B (Homo sapiens) (UniProt Q07343). Kind of assay: qHTS Assay for Inhibitors of PDE-IV (AID 607; active = well fitted activation curve with a large enough effect in the main read-out, with a control signal flat, not every such curve was filed as active; also: % of control where 0% means no effect). Particulars: HEK293 ACTOne CNG channel cells, membrane potential fluorescence; series mostly up to 22.9 µM. The method in brief:
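HEK293 ACTOne cells with CNG channel (1000/well), endogenous PDE4; membrane potential dye, compounds up to 22.9 uM final. Fluorescence Ex 535/Em 590; RO 20-1724 (100 uM final) as reference.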

Assay [17] has as its target Cytochrome P450 3A4 (Homo sapiens) (UniProt P08684). Put plainly: qHTS Assay for Inhibitors and Substrates of Cytochrome P450 3A4 (AID 884). Also: nearly all actives have a fitted effect of over 50% in size. Also: potency is read from the fitted curve at half-maximal effect. The settings on record: recombinant CYP3A4, Luciferin-PPXE luminescence; series mostly up to 57.1 µM. The essentials:
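Luminescent readout of luciferin produced by CYP3A4 (20 nM) dealkylation of Luciferin-PPXE, 25 uM (its KM). NADPH-driven reaction ran 60 min at RT after 10 min compound preincubation; data scaled to 57 uM ketoconazole as 100% inhibition.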

Setting [18] is: measured here: cell count channel max response.
Setting [19] is: measured here: lipid channel max response.

Results filed as inconclusive are left out. Calls of active or inactive are those of the source. Unless noted, calls follow the shape of the dose curve; as a rule, active = well fitted curve in the direction sought with a large enough effect; inconclusive = small, poorly fitted or top-dose-only effect, or another doubt; inactive = no such curve, though single readings can be large; an effect the other way counts as inactive or inconclusive.

Cytochrome P450 1A2 (Homo sapiens), sequence (P05177 whole entry, looked up): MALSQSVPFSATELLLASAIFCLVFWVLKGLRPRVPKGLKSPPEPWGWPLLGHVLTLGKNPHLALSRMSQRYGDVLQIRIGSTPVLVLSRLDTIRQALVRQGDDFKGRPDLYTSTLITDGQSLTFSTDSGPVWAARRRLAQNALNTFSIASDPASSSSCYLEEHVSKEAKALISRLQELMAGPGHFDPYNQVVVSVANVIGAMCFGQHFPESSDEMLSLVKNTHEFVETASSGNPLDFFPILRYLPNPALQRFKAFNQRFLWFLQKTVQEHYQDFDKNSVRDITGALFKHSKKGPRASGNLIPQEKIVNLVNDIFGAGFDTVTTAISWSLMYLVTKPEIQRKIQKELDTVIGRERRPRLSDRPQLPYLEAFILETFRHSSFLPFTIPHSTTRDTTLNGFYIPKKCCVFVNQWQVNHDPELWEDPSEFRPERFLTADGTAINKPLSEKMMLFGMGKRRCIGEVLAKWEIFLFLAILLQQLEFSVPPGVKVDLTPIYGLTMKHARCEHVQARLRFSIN
Ubiquitin carboxyl-terminal hydrolase 1 (Homo sapiens), sequence (O94782 whole entry, looked up): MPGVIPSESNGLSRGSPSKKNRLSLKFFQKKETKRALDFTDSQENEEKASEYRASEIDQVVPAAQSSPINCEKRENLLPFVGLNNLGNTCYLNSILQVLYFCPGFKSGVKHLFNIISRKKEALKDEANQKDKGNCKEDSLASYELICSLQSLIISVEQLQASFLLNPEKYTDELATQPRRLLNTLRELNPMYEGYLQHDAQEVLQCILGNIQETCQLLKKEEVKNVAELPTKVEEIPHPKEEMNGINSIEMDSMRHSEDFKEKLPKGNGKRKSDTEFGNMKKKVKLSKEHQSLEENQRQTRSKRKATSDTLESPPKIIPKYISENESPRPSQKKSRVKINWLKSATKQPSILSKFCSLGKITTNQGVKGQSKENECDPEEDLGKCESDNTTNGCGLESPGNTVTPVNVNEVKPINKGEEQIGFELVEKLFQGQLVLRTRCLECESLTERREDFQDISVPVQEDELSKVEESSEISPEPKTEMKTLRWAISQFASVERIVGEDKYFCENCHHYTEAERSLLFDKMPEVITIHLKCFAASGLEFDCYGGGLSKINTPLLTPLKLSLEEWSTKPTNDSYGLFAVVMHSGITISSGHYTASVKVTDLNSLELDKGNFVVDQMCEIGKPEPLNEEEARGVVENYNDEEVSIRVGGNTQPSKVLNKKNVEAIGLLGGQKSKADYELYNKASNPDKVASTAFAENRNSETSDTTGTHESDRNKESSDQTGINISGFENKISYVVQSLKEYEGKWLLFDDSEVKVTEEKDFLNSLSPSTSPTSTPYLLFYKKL
Lysosomal acid glucosylceramidase (Homo sapiens), sequence (P04062 whole entry, looked up): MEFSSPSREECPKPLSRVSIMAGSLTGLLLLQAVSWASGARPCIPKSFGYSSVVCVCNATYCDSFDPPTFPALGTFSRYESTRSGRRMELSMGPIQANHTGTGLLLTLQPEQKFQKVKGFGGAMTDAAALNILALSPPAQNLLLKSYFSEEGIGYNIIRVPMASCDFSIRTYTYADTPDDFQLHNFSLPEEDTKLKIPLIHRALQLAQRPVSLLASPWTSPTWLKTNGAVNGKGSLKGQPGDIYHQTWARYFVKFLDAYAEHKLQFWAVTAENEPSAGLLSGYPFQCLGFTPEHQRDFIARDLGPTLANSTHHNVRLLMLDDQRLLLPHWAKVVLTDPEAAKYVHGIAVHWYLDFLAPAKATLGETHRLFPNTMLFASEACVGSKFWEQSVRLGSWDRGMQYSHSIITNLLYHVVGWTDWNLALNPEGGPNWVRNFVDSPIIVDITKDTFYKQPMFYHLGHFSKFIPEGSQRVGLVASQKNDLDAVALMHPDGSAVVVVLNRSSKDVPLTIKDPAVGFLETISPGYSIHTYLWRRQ
3',5'-cyclic-AMP phosphodiesterase 4B (Homo sapiens), sequence (Q07343 whole entry, looked up): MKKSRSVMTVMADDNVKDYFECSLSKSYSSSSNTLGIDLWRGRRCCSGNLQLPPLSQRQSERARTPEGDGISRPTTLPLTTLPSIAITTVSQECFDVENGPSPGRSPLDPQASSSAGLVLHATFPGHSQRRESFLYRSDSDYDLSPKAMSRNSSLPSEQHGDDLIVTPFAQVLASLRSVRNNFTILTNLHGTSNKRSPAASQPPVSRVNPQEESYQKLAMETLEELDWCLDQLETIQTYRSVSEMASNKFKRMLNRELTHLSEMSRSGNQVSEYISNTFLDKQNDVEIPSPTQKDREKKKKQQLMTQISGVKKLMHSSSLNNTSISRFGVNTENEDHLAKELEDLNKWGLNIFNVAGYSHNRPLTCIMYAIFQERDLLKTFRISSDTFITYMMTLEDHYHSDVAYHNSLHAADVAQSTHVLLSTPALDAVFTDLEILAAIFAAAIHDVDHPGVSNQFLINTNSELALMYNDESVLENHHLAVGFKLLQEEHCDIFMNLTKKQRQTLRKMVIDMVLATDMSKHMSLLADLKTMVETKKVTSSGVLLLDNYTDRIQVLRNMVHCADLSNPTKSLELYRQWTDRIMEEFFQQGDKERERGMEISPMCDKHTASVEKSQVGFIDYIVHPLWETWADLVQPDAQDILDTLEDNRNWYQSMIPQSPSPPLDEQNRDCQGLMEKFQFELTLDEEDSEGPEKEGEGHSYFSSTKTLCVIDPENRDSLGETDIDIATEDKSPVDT

Turning to `COc1cccc(-c2nc(NCc3ccccc3)c3ccccc3n2)c1`, the Potency was > 11.4 µM (inactive) in assay [1]; 3.16 µM (active) in assay [3]; > 46 µM (inactive) in assay [6]; > 46 µM (inactive) in [7]; 6.31 µM (active) in [11]; 6.31 µM (active) in assay [12]. In assay [13], the Potency is 2.24 µM (active). Besides, the activity change, negative = inhibition in assay [2] is -17.6% (inactive); in assay [4], 0.742% (inactive); in assay [10], -4.54% (inactive). In addition, the activity, negative = inhibition in assay [5] is -12.9% (inactive). Moreover, in assay [8], the call was inactive. In addition, the Potency result in [9], in [14] and in assay [15] was “inactive” in each case. For the same compound, the max response was 10.5% in assay [10] (setting [18]) and 2.86% in assay [10] (setting [19]).
As for `Cc1nc2cncnc2n(Cc2ccccc2)c1=O`, the Potency in [1] is > 11.4 µM (inactive); in assay [3], 12.6 µM (active); in assay [6], > 9.22 µM (inactive); in assay [7], > 46 µM (inactive). The activity change, negative = inhibition in assay [2] is -13.3% (inactive); in assay [4], -2.35% (inactive); in [10], 1.73% (inactive). In [5], the activity, negative = inhibition is -15.3% (inactive). In addition, the call in assay [8] was inactive. The max response in [10] (setting [18]) was determined as 12.6%; in assay [10] (setting [19]), 8.3%. Moreover, the Potency result in assay [11], in [12], in [13], in assay [14] and in [15] was “inactive” in each case.
As for `Cn1c(=O)c(-c2ccc(Cl)cc2)nc2cnc(Oc3cccc(Cl)c3)nc21`, the Potency in assay [1] is > 11.4 µM (inactive); in assay [3] it was 0.251 µM (active); in assay [6] it was > 9.22 µM (inactive); in assay [7] it was > 46 µM (inactive). The activity change, negative = inhibition in [2] was -7.62% (inactive); in [4] it was -6.5% (inactive); in [10] it was 5.31% (inactive). The activity, negative = inhibition in assay [5] is -0.313% (inactive). In addition, in assay [8], the compound was called inactive. The Potency result in assay [16], in assay [17], in assay [11], in [12], in assay [13] and in assay [14] was “inactive” in each case. Besides, the Potency result in assay [15] was “inactive”. The figures for the max response in assay [10] (setting [18]) and in [10] (setting [19]) were 11.8% and 14.2%, respectively.
For `CN1CCN(c2ncnc3ccc(-c4ccc5c(c4)OCO5)cc23)CC1`, the Potency in [1] is > 11.4 µM (inactive); in [3], 2.51 µM (active); in [6], > 46 µM (inactive); in assay [7], > 46 µM (inactive); in assay [17], 7.94 µM (active); in assay [11], 0.282 µM (active). Also, the results for the Potency in assay [12] and in assay [13] were 0.562 µM (active) and 0.158 µM (active), respectively. Also, the figures for the activity change, negative = inhibition in assay [2], in assay [4] and in assay [10] were -24.4% (inactive), -20.4% (inactive) and 4.95% (inactive), respectively. Further, the activity, negative = inhibition in [5] was 6.89% (inactive). Further, the outcome in assay [8] was inactive. Moreover, the Potency entry in assay [16], in assay [9], in assay [14] and in assay [15] was “inactive” in each case. Also, the max response amounted to 4.86% in assay [10] (setting [18]) and 5.74% in assay [10] (setting [19]).
Consider `FC(F)(F)c1ccccc1-c1nccc(NCc2cccs2)n1`, for which the Potency in [1] was > 11.4 µM (inactive); in [3] it was 1.26 µM (active); in assay [6] it was > 46 µM (inactive); in assay [7], > 46 µM (inactive); in assay [17] it was 2 µM (active); in assay [14] it was 11.2 µM (active). In addition, the activity change, negative = inhibition was 2% (inactive) in assay [2], -3.1% (inactive) in assay [4] and 5.22% (inactive) in assay [10]. Also, in assay [5], the activity, negative = inhibition is -15.9% (inactive). Also, the outcome in assay [8] was inactive. For the same compound, the Potency result in assay [9], in assay [11], in assay [12], in [13] and in assay [15] was “inactive” throughout. Further, the max response in assay [10] (setting [18]) worked out at 6.69%; in assay [10] (setting [19]), 8.2%.
As for `COc1ccc(-n2c(=O)c(-c3cccs3)nc3cnc(OC)nc32)cc1`, the Potency is > 11.4 µM (inactive) in assay [1]; 5.01 µM (active) in assay [3]; > 9.22 µM (inactive) in assay [6]; > 46 µM (inactive) in assay [7]; 7.94 µM (active) in assay [17]. Moreover, the figures for the activity change, negative = inhibition in [2], in [4] and in assay [10] were -22.9% (inactive), -2.37% (inactive) and 3.59% (inactive), respectively. Further, the activity, negative = inhibition in assay [5] is -2.82% (inactive). The outcome in assay [8] was inactive. The Potency result in assay [9], in assay [11], in assay [12], in assay [13], in assay [14] and in assay [15] was “inactive” in each case. Moreover, the values for the max response in assay [10] (setting [18]) and in assay [10] (setting [19]) were 12.4% and 13.8%, respectively.
